IL-1B inflam inh – inflammasome signaling inhibition, IL-1 beta readout. THP-1 LPS/ATP IL-1B secretion, AlphaLISA, 16 h; stronger effect = lower value. activity change, % at 57.5 µM. 360,000 tested, 4.7% active. AID 743279; in the data active = activity change below about -50%; inconclusive = mostly about -30% to -49%
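THP-1 cells pretreated 1 hr with compounds (up to 57.5 uM final), then stimulated with LPS (250 ng/mL final) plus ATP (1.25 mM final); secreted IL-1B measured by AlphaLISA after 16 hr, decreased signal indicating inhibition.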
HT1080 IDH1KD tx – kills HT-1080 cells with IDH1 knockdown. HT-1080 IDH1 knockdown viability, ATP luminescence, 48 h. Potency, µM (highest dose often 46.1 µM), inactives show at the top dose activity, negative = toxicity, hits mostly cytotoxic. 360,000 tested, 2% active;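 note: potency is the fitted concentration of half-maximal effect; 0% = DMSO wells and -100% = cell-free medium wells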
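Viability of IDH1-knockdown HT-1080 fibrosarcoma cells was assessed by CellTiter-Glo after 48 h at 37 °C with titrated compound; concentration-effect curves were classified by fit quality and response size.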
HT1080-NT tox – kills 2HG-producing HT-1080-NT fibrosarcoma cells; HT-1080-NT fibrosarcoma viability, CellTiter-Glo ATP luminescence, 48 h; 360,000 tested, 1.6% active; Potency, µM (highest dose often 46.1 µM), for the others: at the highest dose activity, negative = less viability, usual class: cytotoxic;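 note: NT is the 2HG producing partner of a matched IDH1 knockdown line; potency is the fitted concentration of half-maximal effect; 0% = DMSO-treated cells and -100% = media-only wells without cells; nearly all actives have a fitted effect of over 55% in size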
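Viability of the 2HG-overproducing fibrosarcoma line after 48 hours of compound exposure at 37 degrees C was determined by luminescence with CellTiter-Glo, and concentration-effect curves were then fitted and categorized.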
TDP1 cell noCPT – qHTS for Inhibitors of human tyrosyl-DNA phosphodiesterase 1 (TDP1): qHTS in cells in absence of CPT. DT40 Tdp1-/- hTDP1 cells, no CPT, ATP luminescence, 48 h. Potency, µM (highest dose often 46.2 µM), inactives show at the highest dose activity change, negative = growth inhibition, actives largely listed as inhibitors. 420,000 tested, 15% active. AID 686978, 2013; note: potency is the fitted concentration of half-maximal effect; nearly all actives have a fitted effect of over 55% in size
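Luminescent ATP content (CellTiter-Glo) served as the growth readout. Knockout chicken DT40 cells expressing human TDP1 were exposed to compounds without camptothecin for a minimum 48 hr at 37 °C.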
TDP1 cell CPT – growth inhibition of DT40 Tdp1-/-;hTDP1 cells with camptothecin (screen for TDP1 inhibitors). Potency, µM (top dose mostly 46.2 µM), inactives show at the top dose activity change, negative = growth inhibition, actives largely listed as inhibitors. chicken DT40 Tdp1-/-;hTDP1 cells + 20 nM CPT, ATP luminescence, 48 h. 420,000 tested, 12% active; note: potency is the fitted concentration of half-maximal effect; nearly all actives have a fitted effect of over 55% in size
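Chicken DT40 Tdp1-/- cells complemented with human TDP1, 400 cells/well, exposed to compounds plus 20 nM camptothecin for at least 48 h at 37 C; viability read as ATP content by CellTiter-Glo luminescence.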
Numbers without * were called inactive; ? = inconclusive; nt = no result given; [ ] = another dose, or the depositor's remark. Only some compounds are listed: those with a hit (about 19% of all), similar ones and a draw of the others. Unless noted, calls come from the whole dose curve; as a rule, active = well fitted curve in the direction sought with a large enough effect; inconclusive = small, poorly fitted or top-dose-only effect, or another doubt; inactive = no such curve, though single readings can be large; an effect the other way counts as inactive or inconclusive. Unless noted, % is set by controls: 0 for no effect and ±100 for the full control effect.

SMILES	IL-1B inflam inh	HT1080 IDH1KD tx	HT1080-NT tox	TDP1 cell noCPT	TDP1 cell CPT
Cc1ccc(C(OCC(O)CN2CCCCC2)c2ccccc2)cc1 (stereo unspecified)	?	0.0%	-9.8%	23.1µM*	1.0%
Cc1ccc(CNC(=O)C2CCN(S(=O)(=O)c3cn(C)cn3)CC2)cc1	nt	nt	nt	-16.2%	-9.7%
CCc1nnc2n1N(C(C)=O)C(c1ccc(C(C)(C)C)cc1)=C(C(C)=O)S2	nt	nt	nt	11.6µM*	8.2µM*
Cc1ccc(S(=O)(=O)N2CCOC2CNC(=O)C(=O)NCc2ccc(Cl)cc2)cc1 (stereo unspecified)	0.0	-4.1%	-4.9%	20.6µM*	?
O=C(O)C1CCCCN1C(=O)c1cc2c(s1)CCCCC2 (stereo unspecified)	5.3	11.4%	6.3%[9.24 µM]	4.3%	-18.9%
CCN1CCN(C(=O)NC2CC(=O)N(c3ccc(OC)cc3)C2)CC1 (stereo unspecified)	-68.9*	18.6%	?	16.5%	15.4%
Cc1noc(C)c1C(=O)N1CCC1(C)C(=O)NS(=O)(=O)c1ccccc1C(F)(F)F (stereo unspecified)	4.3	1.8%	3.7%	-5.1%	-9.6%
CC1(C)N=C(N)NC(=NCCCOc2ccc([N+](=O)[O-])cc2)N1	11.8	0.0%	3.3%	-7.1%	-26.2%
O=C(O)CCCNC(=O)c1ccccn1	-2.1	-0.6%	-2.6%	8.4%	?
CC(C)(C)NC(=O)C(c1ccc(-c2ccccc2)cc1)n1c(=O)c(-c2ccccc2)nc2ccccc21 (stereo unspecified)	11.7	-1.7%	1.6%	?	?
Cc1ccc(-c2cc3onc(-c4ccccc4)c3c(=O)n2C)cc1	27.0	12.3%	15.7%	?	?
O=C(CCCn1c(=O)c2sccc2n(Cc2c(F)cccc2Cl)c1=O)NCc1ccccc1	nt	nt	nt	16.4µM*	?
COc1ccccc1CN1CN(S(=O)(=O)c2ccccc2)c2nc3ccccc3nc21	6.9	-4.6%	-7.3%	?	14.6µM*
CSc1nn(CC(=O)Nc2cc(C)ccc2C)c(N)c1S(=O)(=O)c1ccccc1	nt	nt	nt	6.51µM*	?
O=C(NCc1nc2ccccc2[nH]1)C1=C[C@@H](c2csc3ccccc23)C[C@@H](OCc2ccc(CO)cc2)O1	0.0	-4.0%	-13.9%	20.6µM*	?
COc1ccc(CN(C(=O)Cc2cccs2)C(C(=O)NC2CCCC2)c2ccncc2)cc1 (stereo unspecified)	-3.5	-24.2%	0.6%	?	?
Cc1ccc(NC(=O)CSc2c3c(nc4ccccc24)CCCC3)cc1F	nt	nt	nt	14.6µM*	?
Oc1ccc(/C=N/N2CCCCC2)cc1O	16.1	-22.3%	-3.6%	?	?
CC(C)CN(C(=O)CN1C(=O)C2CCCCC2C1=O)c1c(N)n(Cc2ccccc2)c(=O)[nH]c1=O (stereo unspecified)	10.2	6.3%	13.7%	-0.4%	-27.0%
Cc1ccc(-n2nc3c(N4CCCC(C(=O)NCCc5ccccc5)C4)nnc(C)c3c2C)cc1 (stereo unspecified)	nt	nt	nt	16.4µM*	16.4µM*
O=C(c1ccoc1)N1CCN(c2cc(-c3ccco3)nc3cc(-c4ccccc4)nn23)CC1	-0.5	?	?	7.31µM*	8.2µM*
CC(C)NC(=S)N1CCN(c2ncccn2)CC1	6.9	-7.1%	-4.1%	-6.5%	-6.3%
COc1ccc(NC(=O)N2CCCC2C(=O)NCCc2ccccc2)cc1 (stereo unspecified)	13.9	10.9%	6.9%	15.6%	-4.7%
CC(C)(C)c1ccc(C(=O)NNC(=S)NCc2ccco2)cc1	15.2	-12.7%	-2.3%	23.1µM*	?
Cc1ccc(-c2cc(NC=O)c3ncc(-c4cccc(C(=O)N(C)C)c4)n3c2)cc1	-14.0	?	?	?	?
SMILES	IL-1B inflam inh	HT1080 IDH1KD tx	HT1080-NT tox	TDP1 cell noCPT	TDP1 cell CPT
CCOC(=O)N1CCN(c2cc(N3CCOCC3)c(F)cc2[N+](=O)[O-])CC1	-13.9	-0.4%	-0.2%	?	-28.9%
O=C(NCc1ccc(F)cc1)c1cc(Sc2ccc(F)cc2F)nc2ccccc12	nt	nt	nt	?	16.4µM*
FC(F)(F)c1ccccc1-n1c(-c2ccco2)n[nH]c1=S	25.8	4.0%	11.4%	-19.7%	-2.2%
COc1cccc(/C=N/NC(=O)c2[nH]nc3c2CCc2ccccc2-3)c1	nt	2.06µM*	3.66µM*	4.11µM*	4.11µM*
Cc1ccc(S(=O)(=O)N2C3CCCCC3O[C@H]2CC(=O)OCc2ccccc2)cc1 (stereo partly specified)	12.3	-0.1%	2.3%	?	?
COc1ccc(-c2cc(C(C)=O)c(C)n2CCC(=O)Nc2cc(C)ccc2OC)cc1	nt	nt	nt	18.4µM*	16.4µM*
C/C(=N\O)c1ccco1	13.3	3.7%	3.5%	-11.7%	-3.9%
COc1cccc(CC(NC(C)=O)C(=O)NC2CCN(C(=O)Nc3ccc(C)cc3)CC2)c1 (stereo unspecified)	9.9	0.0%	5.6%	-14.9%	11.1%
CC(=O)c1ccc(NS(=O)(=O)c2cc(-c3cnc(C4CC4)o3)ccc2C)cc1	66.2	?	20.6µM*	?	13µM*
CCOc1cccc(C(=O)Nc2ccc3oc(-c4ccc(C(C)(C)C)cc4)nc3c2)c1	nt	nt	nt	2.91µM*	?
O=C(Cc1ccc(Br)cc1)NCc1ccccc1	32.7	2.91µM*	8.2µM*	2.06µM*	2.91µM*
Cc1[nH]n(-c2ccc(F)cc2)c(=O)c1C=Nc1ccc(S(=O)(=O)N(C)C)cc1	14.1	10.2%	-2.3%	-26.9%	6.6%
CCOC(=O)c1ccc(-c2c(-c3ccc4c(c3)OCO4)noc2C)cc1F	20.5	-10.5%	-0.8%	?	15.8µM*
Cc1ccc(Nc2nc(OC(C(F)(F)F)C(F)(F)F)nc(N3CCOCC3)n2)cc1	-80.4*	-4.0%	-0.6%	14.6µM*	?
COc1ccc(-c2ccc3c(c2)S(=O)(=O)c2cccc(C(=O)NCCOc4ccccc4Cl)c2C3=O)cc1OC	158.7	8.2%	-2.5%	23.1µM*	23.1µM*
CN(CC(=O)NCc1ccccc1Cl)S(=O)(=O)c1cccs1	2.8	9.5%	-2.7%	-5.4%	-2.9%
COc1ccc(/C=C/C(=O)Oc2ccc(C=O)cc2OC)cc1	-0.2	6.3%	2.0%	-19.2%	-18.8%
COc1ccc(-c2nc3c4ccccc4ccn3c2Cc2ccsc2)cc1OC	-17.6	?	?	?	?
COc1ccc(S(=O)(=O)N2CCC(C(=O)Nc3ccccc3N3CCCC3)CC2)cc1OC	?	5.0%	16.0%	-5.2%	?
CCOc1ccc(Sc2cc(C(=O)NCc3ccc(F)cc3)c3ccccc3n2)cc1	nt	nt	nt	?	-26.9%
O=C(/C(=C/O)N=Nc1ccccc1)c1cccs1	-74.1*	?	16.4µM*	?	?
CCCOc1ccc(F)cc1-c1cc(C(=O)NCc2ccccc2OC)[nH]n1	-19.1	0.0%	-19.6%	?	?
